A selection: hits, their analogues and other compounds. The true share with any hit is near 3.5%.
TEAD-YAP block – TEAD-YAP interaction inhibition; HEK-TIYL cells, TEAD-Gal4/YAP UAS-luciferase luminescence; actives 1.4% (n = 640,000); inhibition, % at 9.12 µM; in the data active = inhibition above about 32%;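 also: 0% = median of test compound wells and 100% = reference inhibitor wells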
GPR151 ag – human GPR151 activation; PathHunter beta-arrestin GPR151 cells, luminescence; activation, % at 11.2 µM; actives 1% (n = 650,000); AID 1508602; in the data active = activation above about 4.9%;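 also: 0% = median of compound wells and 100% = cells with positive control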
MITF primary – blocks human microphthalmia-associated transcription factor; O75030; AlphaScreen MITF homodimerization, bead proximity signal; inhibition, % at 2.6 µM; actives 0.91% (n = 650,000); AID 1259374; in the data active = inhibition above about 50%;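 also: 0% = vehicle wells with protein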
FBW7 activator – activators of human E3 ligase FBW7. Q969H0. AlphaScreen FBW7–phospho-cyclin E peptide binding, activator screen. normalized activity (activation), % at 26.1 µM. actives 0.13% (n = 650,000). AID 1259310; in the data active = normalized activity above about 1.9%;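 also: purified mutant Fbw7 with reduced substrate affinity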
Target sequence (Q969H0 whole entry, looked up): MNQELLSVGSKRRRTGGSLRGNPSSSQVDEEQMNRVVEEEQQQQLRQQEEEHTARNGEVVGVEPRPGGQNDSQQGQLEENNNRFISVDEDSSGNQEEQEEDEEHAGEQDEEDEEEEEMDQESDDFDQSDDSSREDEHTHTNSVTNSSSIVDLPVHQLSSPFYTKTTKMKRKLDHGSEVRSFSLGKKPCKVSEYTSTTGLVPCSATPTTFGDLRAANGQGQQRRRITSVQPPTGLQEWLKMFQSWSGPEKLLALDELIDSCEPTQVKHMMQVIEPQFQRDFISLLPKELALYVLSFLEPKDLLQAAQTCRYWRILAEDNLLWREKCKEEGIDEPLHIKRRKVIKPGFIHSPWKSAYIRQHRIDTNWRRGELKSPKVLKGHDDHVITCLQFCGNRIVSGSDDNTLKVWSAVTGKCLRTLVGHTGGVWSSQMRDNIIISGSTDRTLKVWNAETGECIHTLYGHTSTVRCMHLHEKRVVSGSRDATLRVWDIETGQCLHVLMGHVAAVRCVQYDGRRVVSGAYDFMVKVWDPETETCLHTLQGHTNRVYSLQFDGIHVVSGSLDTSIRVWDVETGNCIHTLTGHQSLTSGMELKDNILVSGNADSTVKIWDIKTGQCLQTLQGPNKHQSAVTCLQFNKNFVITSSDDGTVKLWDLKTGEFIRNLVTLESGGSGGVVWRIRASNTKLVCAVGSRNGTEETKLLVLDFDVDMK
GPR151 conf act – human GPR151 activation, confirmation screen; shares compounds with GPR151 ag; 6,700 tested, under 10 active; GPR151 PathHunter beta-arrestin cells, luminescence, 90 min; % of EA-reagent control over plate median; activation, % at 11.2 µM;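 active = mean percent activation across replicates above the confirmation screen cutoff of 4.91%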
GPR119 counter – activates human GPR119 in a GPR151 counter-screen | activation, % at 11.2 µM | actives 0.3% (n = 6,700) | GPR119 PathHunter beta-arrestin cells, luminescence, 90 min; 0 = compound-well median, 100 = enzyme-acceptor control | shares compounds with GPR151 ag;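 active = mean percent activation in the counterscreen above 29.09%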;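 also: counterscreen on off-target GPR119 to flag nonselective hits from the GPR151 activator screen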
Starred values were filed as active, the others as inactive; . = not tested or not shown; ! = repeats disagree.

SMILES	TEAD-YAP block	GPR151 ag	MITF primary	FBW7 activator	GPR151 conf act	GPR119 counter
COc1ccccc1C1c2c(oc3ccc(C)cc3c2=O)C(=O)N1CCN1CCOCC1 (stereo not drawn)	3	13*	-9	0	1	7
O=[N+]([O-])c1cccc(CN2CCCCCC2)c1	1	0	4	0	.	.
COC(=O)c1ccc(-n2c(C)cc(/C=C(\C#N)C(=O)N3CCOCC3)c2C)cc1	1	0	13	0	.	.
Oc1c(I)cc(Cl)c2cccnc12	-7	0	4	0	.	.
O=C1CCCCN1c1cccc(NS(=O)(=O)c2cc(F)ccc2F)c1	12	7.1*	11	1	3	6
CCCCN(Cc1ccccc1)c1ncnc(N)c1[N+](=O)[O-]	8	4	6	0	.	.
O=C(CSCC(=O)N1CCCCC1)Nc1nc(-c2ccc(Cl)s2)cs1	-24	6.1*	1	0	0	7
O=C(CN1CCCCCC1)N/N=C/c1ccccc1F	-1	7.2*	18	0	-1	2
C=C(C)CN(CC)Cc1nc(-c2ccccn2)no1	2	14*	6	0	0	0
O=C(NC(=S)NNc1ccccc1)c1cc2ccccc2oc1=O	8	5.5*	17	0	1	13
CC(C)n1cc(C(=O)c2ccccc2OCc2ccc(C#N)cc2)cc(C#N)c1=O	-3	0	-4	0	.	.
CCOC(=O)N1CCN(c2cc(N3CCCC3)c(F)cc2[N+](=O)[O-])CC1	11	-2	7	0	.	.
O=C1c2ccccc2C(=O)N1c1ccccc1	9	-2	21	0	.	.
O=C(Nc1c[nH]c(=O)[nH]c1=O)c1ccc(N2C(=O)C3C4C=CC(C4)C3C2=O)cc1 (stereo not drawn)	4	6.7*	15	0	0	6
O=C(COC(=O)c1ccc2ccccc2n1)c1ccc(Cl)c(Cl)c1	-3	5.6*	-9	0	0	-3
O=C(COC(=O)c1ccccc1)c1ccc2ccccc2c1	6	5.4*	0	0	-1	-18
CN1CCN(/N=C/C2=C(O)CC(C)(C)CC2=O)CC1	-1	8.4*	23	1	0	4
Cc1cc(NCCN2CCOCC2)nc(Nc2ccc(N3CCOCC3)cc2)n1	9	0	2	0	.	.
COc1ccccc1C(=O)OC(C)CN1CCCCC1 (stereo not drawn)	1	2	-4	0	.	.
COC(=O)C1=CN(Cc2ccc(F)cc2)C=C(C(=O)OC)C1c1cccc(O)c1	2	5.2*	3	0	0	10
CCOC(=O)c1ccccc1NC(=O)c1cccc(NC(=O)c2ccccc2)c1	-4	0	-5	0	.	.
Cc1cc(C)cc(NC(=O)Cn2cc3c(n2)CCCC3)c1	-6	2	-6	0	.	.
CC(=O)Nc1cccc(-c2cnn3c(NCc4ccc5c(c4)OCO5)ccnc23)c1	4	1	-9	0	.	.
Cc1ccc(N=c2c([N+](=O)[O-])nn(-c3cccc(Cl)c3)n2O)cc1	21	0	12	-1	.	.
O=C(N1CCCCCC1)N1CCN(C(=O)N2CCOCC2)CC1	-2	5.8*	-2	0	0	3
SMILES	TEAD-YAP block	GPR151 ag	MITF primary	FBW7 activator	GPR151 conf act	GPR119 counter
CCCNc1nc(-c2cccc(C(C)=O)c2)nc2c1ncn2C1CCCCC1	-15	2	-4	0	.	.
CCC(=O)N1c2ccccc2NC2=C(C(=O)CC(C)(C)C2)C1c1cccc([N+](=O)[O-])c1 (stereo not drawn)	12	-1	1	0	.	.
COc1ccc(Br)cc1CN1CCCCC1	5	1	-2	0	.	.
CCN(CC)C(=O)Cn1cnc2sc(C(=O)Nc3cc(C)ccc3OC)c(C)c2c1=O	-3	4.9*	-3	0	2	5
Cc1ccc(CS(=O)(=O)CCC(=O)NCCN(C)Cc2ccccc2)cc1	-3	7.7*	14	0	0	-1
COc1ccccc1N1CC(C(=O)Nc2nnc(SC3CCCC3)s2)CC1=O (stereo not drawn)	11	6.2*	3	0	1	1
COc1cc2c(cc1OC)CN(Cc1cc(OC)c3c(c1)OCO3)CC2	2	0	24	0	.	.
CCOC(=O)C1=C(CC)OC(N)=C(C#N)C1c1ccc(F)c(Br)c1 (stereo not drawn)	10	0	-8	0	.	.

Screens: PubChem BioAssay, The Scripps Research Institute Molecular Screening Center
